Laboratory results taken from PubChem BioAssay.
The source made the active and inactive calls. Unless noted, the rule behind the calls is not given here.

Columns and labels:
[1] = tested on: Wnt5a (protein binding on small-molecule microarray); experiment: Wnt5a binders on small-molecule microarray, primary screen, biophysical, 635/667 nm fluorescence (AID 1142); conditions: 635 nm fluorescence, higher = more signal;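 note: fluorescence read at 667 nm with signal to noise per printed feature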
[2] = cell viability in Huh7 cells, primary screen, cytotoxicity control for HCV replication inhibitor project, CellTiter-Glo luminescence, basal, 48 h (AID 1143); conditions: Huh7 HCV replicon, higher = more signal, called active from +8 up or from −8 down;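 note: Huh7 hepatoma cells carrying a hepatitis C replication reporter with no stimulus; test concentration not given here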
[3] = P. aeruginosa biofilm formation inhibitors, primary screen, PAO1 strain, BacTiter-Glo luminescence, LB-PBS (AID 1144); conditions: 12 h, higher = more signal
[4] = CREB reporter modulators without forskolin, primary screen, cell-based, PC12, CRE-LacZ reporter, unstimulated (AID 1145); conditions: no forskolin, luminescence, 4.5 h, higher = more signal, called active from +8 up or from −8 down
[5] = CREB reporter modulators under forskolin, primary screen, cell-based, PC12, CRE-LacZ reporter, forskolin-stimulated (AID 1146); conditions: luminescence, 4.5 h, higher = more signal, called active from +8 up or from −8 down;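 note: PC12 cells with 6xCRE LacZ reporter stimulated by forskolin 10 µM; beta-galactosidase reporter signal reflecting CREB driven transcription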
[6] = target: Streptavidin (Streptomyces avidinii) (UniProt P22629); experiment: streptavidin binders on small-molecule microarray, primary screen, artefact control for SMM compound annotation, biophysical, 635/667 nm fluorescence (AID 1147); conditions: streptavidin binding, higher = more signal;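 note: signal reflects streptavidin binding to arrayed compounds as a control protein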
Streptavidin (Streptomyces avidinii), sequence (P22629 whole entry, looked up): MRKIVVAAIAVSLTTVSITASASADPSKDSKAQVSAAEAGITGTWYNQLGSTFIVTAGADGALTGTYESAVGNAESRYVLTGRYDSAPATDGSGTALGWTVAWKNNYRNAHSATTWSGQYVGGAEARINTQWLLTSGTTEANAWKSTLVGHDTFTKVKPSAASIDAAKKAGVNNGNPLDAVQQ

[7] = small-molecule binders of probe aInhba, primary screen, biochemical, small-molecule microarray, 635/667 nm fluorescence (AID 1148); conditions: higher = more signal;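 note: score merges 667nm spot fluorescence with signal-to-noise for antibody binding to printed compounds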
[8] = target: Torsin-1A (Homo sapiens) (UniProt O14656); experiment: torsin A binders from cell lysate, primary screen, small-molecule microarray, wild-type, 635/667 nm (AID 1149); conditions: COS7 hTOR1A-WT lysate, 635 nm fluorescence, higher = more signal
Torsin-1A (Homo sapiens), sequence (O14656 whole entry, looked up): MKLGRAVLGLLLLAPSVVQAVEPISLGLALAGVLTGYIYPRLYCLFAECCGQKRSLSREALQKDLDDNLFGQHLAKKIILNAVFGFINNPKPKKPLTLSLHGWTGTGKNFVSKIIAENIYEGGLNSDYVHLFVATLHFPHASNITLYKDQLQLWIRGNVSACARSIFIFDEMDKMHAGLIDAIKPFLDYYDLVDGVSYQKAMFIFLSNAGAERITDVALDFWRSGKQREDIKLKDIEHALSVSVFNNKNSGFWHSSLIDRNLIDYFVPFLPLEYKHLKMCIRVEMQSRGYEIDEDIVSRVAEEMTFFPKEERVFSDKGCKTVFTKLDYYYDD

[9] = target: Torsin-1A (Homo sapiens) (UniProt O14656); experiment: small-molecule binders of mutant TOR1A in lysate, primary screen, cell lysate, small-molecule microarray, COS7 lysate, 635/667 nm fluorescence (AID 1150); conditions: COS7 hTOR1A mutant lysate, 635 nm fluorescence, higher = more signal;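 note: score pools 667 nm emission and signal to noise measuring lysate protein binding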
[10] = tested on: Sonic hedgehog protein (Shh); experiment: small-molecule binders of Shh protein, primary screen, biochemical, small-molecule microarray, 635/667 nm fluorescence (AID 1151); conditions: small-molecule microarray binding, 635 nm fluorescence; higher = more signal;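 note: Shh protein binding to compounds spotted on small-molecule microarray slides; score combines spot fluorescence intensity with signal-to-noise across triplicate slides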
[11] = E. coli DRC41 culture turbidity changes, primary screen, E. coli filamentation inducer project, strain DRC41, OD650, 48 h (AID 1152);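 note: E. coli MC1000 strain DRC41 lacking acrAB efflux pump and sulA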; conditions: E. coli DRC41 (acrAB sulA), higher = more signal, called active from +8 up or from −8 down
[12] = small-molecule binders of probe aLefty1, primary screen, biochemical, small-molecule microarray, 635/667 nm fluorescence (AID 1153); conditions: higher = more signal;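 note: score merges spot fluorescence with signal-to-noise ratio from the scanned slide images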
[13] = PSAC antagonists in infected red cells, primary screen, cell-based, P. falciparum Indochina, OD700, 1 h (AID 1154); conditions: P. falciparum Indochina infected RBC osmotic lysis, higher = more signal, called active from +8 up or from −8 down
[14] = PSAC antagonists in infected red cells, primary screen, cell-based, P. falciparum Indochina, OD700, 2 h (AID 1155);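 note: lysis reports solute entry through the parasite surface anion channel PSAC; channel blockers reduce lysis of infected cells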; conditions: P. falciparum Indochina infected erythrocytes, osmotic lysis OD700; higher = more signal, called active from +8 up or from −8 down
[15] = osmotic lysis modulators in infected erythrocytes, primary screen, PSAC antagonist project, cell-based, P. falciparum Indochina, OD700, 3 h (AID 1156); conditions: higher = more signal, called active from +8 up or from −8 down
[16] = PSAC antagonists in infected red cells, primary screen, cell-based, P. falciparum Indochina, OD700, 18 h (AID 1157); conditions: P. falciparum Indochina infected erythrocytes, osmotic lysis OD700, 18 h; higher = more signal, called active from +8 up or from −8 down
[17] = modulators of S6 phosphorylation in cells, primary screen, cell-based, A549, cytoblot, luminescence, serum-stimulated (AID 1158); conditions: A549 phospho-S6 cytoblot, 5 h, higher = more signal;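 note: serum-stimulated A549 lung adenocarcinoma cells; signal is phosphorylated S6 detected by cytoblot immunostaining with HRP secondary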
[18] = target: NADPH oxidase 2 (Homo sapiens) (UniProt P04839); experiment: NOX2-dependent H2O2 signal modulators, primary screen, NOX inhibitor project, cell-based, HEK293-NOX2, PMA-stimulated, Amplex Red fluorescence (AID 1159); conditions: 45 min, higher = more signal, called active from +8 up or from −8 down; note: test concentration not given here
NADPH oxidase 2 (Homo sapiens), sequence (P04839 whole entry, looked up): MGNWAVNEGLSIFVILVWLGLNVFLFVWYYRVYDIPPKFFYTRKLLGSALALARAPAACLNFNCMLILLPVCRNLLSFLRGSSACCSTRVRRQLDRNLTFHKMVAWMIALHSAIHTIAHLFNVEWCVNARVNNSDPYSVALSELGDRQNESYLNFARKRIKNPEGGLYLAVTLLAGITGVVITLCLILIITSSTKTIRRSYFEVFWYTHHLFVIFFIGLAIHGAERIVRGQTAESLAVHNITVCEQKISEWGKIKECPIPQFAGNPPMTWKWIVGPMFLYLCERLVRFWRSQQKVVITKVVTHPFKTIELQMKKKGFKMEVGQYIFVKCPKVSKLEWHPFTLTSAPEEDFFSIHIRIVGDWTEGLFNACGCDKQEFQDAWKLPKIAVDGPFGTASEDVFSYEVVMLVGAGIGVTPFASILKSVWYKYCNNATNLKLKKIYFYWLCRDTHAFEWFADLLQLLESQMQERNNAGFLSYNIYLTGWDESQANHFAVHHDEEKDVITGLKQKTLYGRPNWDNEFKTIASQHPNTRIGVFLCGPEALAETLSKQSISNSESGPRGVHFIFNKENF

[19] = target: NADPH oxidase 4 (Homo sapiens) (UniProt Q9NPH5); experiment: NOX4-dependent H2O2 signal modulators, primary screen, NOX inhibitor project, cell-based, HEK293-NOX4, tetracycline-induced, Amplex Red fluorescence (AID 1160); conditions: 45 min, higher = more signal, called active from +8 up or from −8 down
NADPH oxidase 4 (Homo sapiens), sequence (Q9NPH5 whole entry, looked up): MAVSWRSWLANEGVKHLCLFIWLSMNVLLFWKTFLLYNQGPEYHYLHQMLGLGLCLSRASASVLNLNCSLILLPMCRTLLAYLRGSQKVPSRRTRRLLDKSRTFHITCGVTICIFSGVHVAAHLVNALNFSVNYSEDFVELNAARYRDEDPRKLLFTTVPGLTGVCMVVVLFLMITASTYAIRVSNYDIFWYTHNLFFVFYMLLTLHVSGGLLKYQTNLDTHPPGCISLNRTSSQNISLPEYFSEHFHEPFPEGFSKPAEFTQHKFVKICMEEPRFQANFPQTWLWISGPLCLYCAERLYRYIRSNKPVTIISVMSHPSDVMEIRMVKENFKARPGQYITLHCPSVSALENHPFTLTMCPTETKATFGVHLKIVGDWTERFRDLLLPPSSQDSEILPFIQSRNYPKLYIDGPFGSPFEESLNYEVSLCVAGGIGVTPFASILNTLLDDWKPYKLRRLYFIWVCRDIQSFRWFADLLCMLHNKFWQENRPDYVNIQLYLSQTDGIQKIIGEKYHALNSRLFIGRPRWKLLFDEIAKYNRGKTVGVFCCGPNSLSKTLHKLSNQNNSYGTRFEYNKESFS

[20] = target: NADPH oxidase 5 (Homo sapiens) (UniProt Q96PH1); experiment: NOX5-dependent H2O2 signal modulators, primary screen, NOX inhibitor project, cell-based, HEK293-NOX5, Amplex Red fluorescence (AID 1161); conditions: HEK293-NOX5, ionomycin, 45 min, higher = more signal
NADPH oxidase 5 (Homo sapiens), sequence (Q96PH1 whole entry, looked up): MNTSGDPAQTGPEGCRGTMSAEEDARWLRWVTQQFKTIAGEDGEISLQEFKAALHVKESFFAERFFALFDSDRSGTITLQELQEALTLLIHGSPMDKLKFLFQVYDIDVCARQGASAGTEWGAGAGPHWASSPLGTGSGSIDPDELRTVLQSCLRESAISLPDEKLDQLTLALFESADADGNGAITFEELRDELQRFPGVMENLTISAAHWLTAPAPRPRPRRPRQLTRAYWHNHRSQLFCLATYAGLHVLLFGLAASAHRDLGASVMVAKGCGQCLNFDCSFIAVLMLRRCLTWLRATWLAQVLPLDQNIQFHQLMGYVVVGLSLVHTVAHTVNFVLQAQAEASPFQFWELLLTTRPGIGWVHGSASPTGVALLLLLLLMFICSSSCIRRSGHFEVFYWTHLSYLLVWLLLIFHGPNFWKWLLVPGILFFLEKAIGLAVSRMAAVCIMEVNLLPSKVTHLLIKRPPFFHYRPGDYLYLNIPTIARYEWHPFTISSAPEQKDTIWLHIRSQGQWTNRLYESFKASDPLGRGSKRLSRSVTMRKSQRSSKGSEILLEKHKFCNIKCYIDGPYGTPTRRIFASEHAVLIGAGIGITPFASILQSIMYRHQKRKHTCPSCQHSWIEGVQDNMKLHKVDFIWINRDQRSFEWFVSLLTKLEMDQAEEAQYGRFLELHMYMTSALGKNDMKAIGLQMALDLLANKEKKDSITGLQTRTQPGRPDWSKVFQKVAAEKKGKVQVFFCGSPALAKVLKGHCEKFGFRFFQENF

Row | SMILES | composite z-score [1] | z-score [2] | z-score [3] | z-score [4] | z-score [5] | composite z-score [6] | composite z-score [7] | composite z-score [8] | composite z-score [9] | composite z-score [10] | z-score [11] | composite z-score [12] | z-score [13] | z-score [14] | z-score [15] | z-score [16] | z-score [17] | z-score [18] | z-score [19] | z-score [20]
1 | O=C1O[C@@H](c2ccccc2)[C@@H](c2ccccc2)N2[C@@H](c3ccc(O)cc3)[C@]3(C(=O)Nc4ccc(C#CC5=CCCCC5)cc43)[C@@H](C(=O)Nc3nc4ccccc4s3)[C@H]12 | 0.61 | -1.77 (inactive) | -1.05 (inactive) | -1.02 (inactive) | -1.09 (inactive) | 1.26 | 1.37 | 0.828 | 0.221 | 1.59 | 0.542 (inactive) | 1.53 | 0.0488 (inactive) | 1.36 (inactive) | 2.66 (inactive) | 1.6 (inactive) | -0.227 | 1.35 (inactive) | 0.617 (inactive) | -0.146
2 | NC(=O)NCC#Cc1ccc2c(c1)[C@]1(C(=O)N2)[C@H](c2ccc(O)cc2)N2[C@H](c3ccccc3)[C@H](c3ccccc3)OC(=O)[C@H]2[C@@H]1C(N)=O | -0.0353 | -0.281 (inactive) | -0.125 (inactive) | -0.0515 (inactive) | 0.143 (inactive) | -0.928 | -0.105 | -1.49 | -1.74 | 0.0139 | 0.373 (inactive) | -0.127 | 0.792 (inactive) | 0.215 (inactive) | 1.15 (inactive) | 0.319 (inactive) | 0.112 | 0.408 (inactive) | -0.571 (inactive) | -0.72
3 | CCOC(=O)C[C@H]1[C@H](OC(=O)c2cc3ccccc3oc2=O)[C@@H](NC(=O)c2ccc3ccccc3n2)c2cc(OCCCO)ccc2N1C(=O)c1ccc2ccccc2n1 | 0.27 | -0.529 (inactive) | 0.954 (inactive) | 11.8 (active) | -1.72 (inactive) | 0.617 | 0.539 | 0.916 | 0.378 | 1.46 | 1.03 (inactive) | 0.174 | 10.8 (active) | 1.56 (inactive) | 1.25 (inactive) | 0.647 (inactive) | -0.112 | 0.786 (inactive) | 0.715 (inactive) | 2.28
4 | COc1ccc(CCNC(=O)[C@@H]2c3ccccc3C(=O)N(Cc3ccccc3)[C@H]2c2ccc(CO)cc2)cc1 | -0.039 | -2.05 (inactive) | -1.57 (inactive) | 0.971 (inactive) | -1.15 (inactive) | 0.0585 | -0.0195 | -0.447 | 0.954 | 0.832 | 1.81 (inactive) | 0.436 | 3.59 (inactive) | -0.275 (inactive) | 0.504 (inactive) | -0.508 (inactive) | 1.89 | -6.18 (inactive) | -0.909 (inactive) | -4.52
5 | [N-]=[N+]=NCc1ccccc1[C@H]1OC(c2ccc(OCCCO)cc2)=N[C@@]1(Cc1ccccc1)C(N)=O | 0.765 | -1.18 (inactive) | -0.293 (inactive) | 0.479 (inactive) | -1.43 (inactive) | 2.31 | 0.278 | 0.217 | 0.65 | -1.13 | 0.0183 (inactive) | 0.174 | 25.2 (active) | 15.2 (active) | 1.79 (inactive) | 2.75 (inactive) | 0.534 | -0.17 (inactive) | 1.21 (inactive) | 1.2
6 | COc1ccccc1CN1C(=O)c2ccccc2[C@@]2(Cc3ccccc3N(C3CC3)C2=O)[C@@H]1c1ccc(CO)cc1 | -0.507 | -0.0976 (inactive) | 1.13 (inactive) | 0.622 (inactive) | -0.148 (inactive) | -0.189 | -0.125 | -1.68 | -0.821 | -0.27 | -0.685 (inactive) | -0.235 | 0.162 (inactive) | -0.0183 (inactive) | -0.108 (inactive) | 0.23 (inactive) | -0.243 | -0.161 (inactive) | 0.394 (inactive) | 1.04
7 | COC(=O)C(CC#Cc1ccc2c(c1)[C@]1(C(=O)N2)[C@H](c2ccc(OCCO)cc2)N2[C@H](c3ccccc3)[C@H](c3ccccc3)OC(=O)[C@H]2[C@@H]1C(=O)O)C(=O)OC | 0.138 | -0.565 (inactive) | -1.11 (inactive) | -0.554 (inactive) | 0.295 (inactive) | 0.344 | 0.717 | 0.477 | 0.538 | 0.759 | 1.55 (inactive) | 0.685 | 4.99 (inactive) | 0.441 (inactive) | 1.17 (inactive) | -0.121 (inactive) | 0.641 | 1.18 (inactive) | 0.0107 (inactive) | 0.918
8 | C=C(C(=O)CC[C@H](OC(=O)c1cccnc1)c1ccc(OCCO)cc1)C(C)C | 0.287 | -2.33 (inactive) | 0.143 (inactive) | 17.9 (active) | 2.79 (inactive) | 0.548 | -0.0857 | 1.12 | 0.541 | 1.47 | -0.903 (inactive) | 0.282 | 23.1 (active) | 5.33 (inactive) | 1.01 (inactive) | 1.24 (inactive) | 0.136 | -0.427 (inactive) | 0.525 (inactive) | -1.85
